Screening data: PubChem BioAssay, National Center for Advancing Translational Sciences (NCATS)
HCMV inh: blocks human cytomegalovirus replication | activity change, negative = inhibition, % at 57.5 µM | HFF cells, HCMV-luciferase reporter, 72 h; hits give low values | AID 1259415 | hit rate 4.5% among 410,000; in the data active means activity change below about -60%; inconclusive means no clear call, values can overlap the other calls; inactive means above about -39%
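Two compound doses tested in HFFs infected with HCMV-luciferase, MOI 1 PFU/cell, 72 h at 37C. Lysate luminescence read with OneGlo; data normalized against buffer-only and 10uM Salinomycin inhibitor controls.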
HCV inh: HCV inhibition; Huh7.5.1 HCVcc-Cre infection, luciferase reporter, 44 h; hit rate 3.4% among 340,000; Potency, µM (titrated, usually from 41.8 µM), inactives show at the highest dose activity change, negative = inhibition, hits mostly inhibitors; active means well fitted inhibition curve with a large enough effect; inconclusive means small, poorly fitted or top-dose-only effect, or another doubt; inactive means no such curve, though single readings can be large or run the other way; further: potency means the concentration at half of the fitted maximal effect
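Reporter virus HCVcc-Cre (~0.5 moi) infects cells exposed to compound; seeding density 1,000 cells/well with 4 h settling beforehand. Luminescence, 15 sec read, taken 44 h post-infection following a 15 min RT substrate incubation.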
LASV entry inh: blocks Lassa virus binding to or entry into cells. Potency, µM (series often up to 37.9 µM), for inactives: at the top dose activity change, negative = inhibition, actives largely listed as inhibitors. AID 540256. hit rate 1.2% among 300,000. Lassa virus pseudotype entry inhibition, cell reporter; calls by dose curve; tested in HEK293 cells; further: potency means the concentration at half of the fitted maximal effect; nearly all actives have a fitted effect of over 50% in size
Vaccinia Venus: vaccinia inhibition (Venus reporter). Vaccinia virus Venus reporter expression, fluorescence. Potency, µM (titrated, usually from 36.5 µM), without a hit: at the highest dose activity change, negative = inhibition, hits mostly inhibitors. hit rate 0.46% among 330,000. AID 720580; calls by dose curve; tested in A549 cells; further: potency means the concentration at half of the fitted maximal effect; nearly all actives have a fitted effect of over 30% in size
MARV entry inh: blocks Marburg virus binding to or entry into cells | hit rate 1.8% among 300,000 | Marburg virus pseudotyped entry inhibition, cell reporter | AID 540276 | Potency, µM (doses to about 37.8 µM), for inactives: at the highest dose activity change, negative = inhibition, most hits filed as inhibitors; calls by dose curve; tested in HEK293 cells; further: potency means the concentration at half of the fitted maximal effect
VACV mCherry inh: vaccinia inhibition (mCherry reporter); Vaccinia virus mCherry reporter infection, fluorescence; Potency, µM (doses to about 36.5 µM), inactives show at the highest dose activity change, negative = inhibition, actives largely listed as inhibitors; hit rate 0.63% among 310,000; AID 720579; calls by dose curve; tested in A549 cells; further: potency means the concentration at half of the fitted maximal effect; nearly all actives have a fitted effect of over 35% in size
An asterisk follows results filed as active; i = inactive; ? = inconclusive; nt = no result shown; + = active, no number; [ ] = dose if it differs, or a comment. A selection: hits, their analogues and other compounds. The true share with any hit is near 7.8%. On the % scale 0 is the no-effect control and ±100 the full control effect.

SMILES	HCMV inh	HCV inh	LASV entry inh	Vaccinia Venus	MARV entry inh	VACV mCherry inh
Cc1ccccc1CN1CCN2C=C(C(=O)NCC3CC3)OC2=NC1=O	11	nt	nt	nt	nt	nt
C[C@H](O)C#Cc1ccc2c(c1)O[C@@H](CN(C)Cc1ccc(-c3ccccc3)cc1)[C@H](C)CN([C@@H](C)CO)S2(=O)=O	-82*	nt	nt	?	nt	-23%
O=C1Cc2cc(S(=O)(=O)N3CCCCC3)cc3c2N1CCC3	-18	nt	-5%[46.1 µM]	-13%	nt	-12%
CCOC(=O)c1ccc(NC(=O)Nc2nc3ccccc3s2)cc1	-35	nt	nt	-20%	nt	-7%
O=c1c(Cl)c(N2CCN(c3ccc(F)cc3)CC2)cnn1C12CC3CC(CC(C3)C1)C2	-63*	0%	-45%	-11%	?	?
Clc1ccc(CCNc2nc3cc(Cl)c(Cl)cc3n3cnnc23)cc1	0	nt	2%[46.1 µM]	-5%	2%[46.1 µM]	-2%
COc1cc(NC(=O)c2cc(-c3cccc(O)c3)on2)cc(OC)c1OC	41	11µM*	nt	-19%	nt	?
CC(C)C1N=C2c3ccccc3N=C(SCC(=O)NCc3ccccc3Cl)N2C1=O (stereo not drawn)	-15	nt	-15%[46.1 µM]	-10%	nt	-11%
Cc1ccc(S(=O)(=O)N2CCN(CCNC(=O)C(=O)Nc3ccc(F)cc3)CC2)cc1	-67*	11%	1%	-13%	?	-12%
CC(C)CCNc1nnnc2c1sc1nc(N3CCOCC3)c3c(c12)CC(C)(C)SC3	6	-2%	?	-8%	-23%	i
C[C@H](CO)N1C[C@H](C)[C@@H](CN(C)Cc2ccc(-c3ccccc3)cc2)Oc2ncc(C#C[C@@H](C)O)cc2C1=O	6	nt	nt	-30%	nt	?
COC(=O)COc1ccc(C2C(C(=O)OC)=C(C)NC3=C2C(=O)c2ccccc23)cc1OC (stereo not drawn)	-108*	nt	-1%[46.1 µM]	-6%	10%[46.1 µM]	-5%
CCN1CCN(c2ccc(S(=O)(=O)N3CCOCC3)cc2NC(=O)/C=C/c2ccc([N+](=O)[O-])cc2)CC1	7	25µM*	-4%[46.1 µM]	?	?	?
Cc1cc(C)nc(SCC(=O)Nc2ccnc3ccccc23)n1	-89*	1.8µM*	?	-10%	?	?
CCOc1ccc(CNC(=O)c2ccc3c(c2)c(C)c(C)n3Cc2ccccc2)cc1OC	?	nt	-2%[46.1 µM]	-19%	nt	-18%
Cc1ccc(CNC(=O)C2CCCN(c3nc4c(C)cc(C)cc4s3)C2)cc1 (stereo not drawn)	14	nt	nt	-10%	-13%[46.1 µM]	6%
CCCNC(=O)Cn1c(=O)n(CC2CCC(C(=O)NC)CC2)c(=O)c2sccc21 (stereo not drawn)	3	nt	?	-11%	nt	-14%
COc1cc(C(=O)/C=C/c2cccnc2)ccc1O	12	7%	?	8.9µM*	?	3.5µM*
CC1=CC(C)[C@H](/C=N/n2c(=O)[nH]c3c([nH]c4ccc(Br)cc43)c2=O)C(C)C1 (stereo partly drawn)	-74*	9%	?	3%	-25%	i
COc1cc(/C=C/C(=O)c2ccc(C)cc2)ccc1OCC#N	0	?	10µM*	?	?	?
CC(C)(C)OC(=O)N1CCC[C@@H]1C(O)(c1ccccc1)c1ccccc1	nt	nt	nt	nt	-13%[14.2 µM]	nt
COc1ccc(S(=O)(=O)N(CC(=O)NCc2ccccc2OC)c2ccc(C)cc2)cc1	-68*	nt	-20%[46.1 µM]	?	nt	?
O=C(Nc1nc2ccc(F)cc2s1)C1=NN(c2ccccc2)C(=O)CC1	40	-8%	13%	nt	14%	nt
CCCCc1c(-c2cccc(Br)c2)ncn1CCc1ccccc1OC	-101*	nt	nt	-17%	nt	-16%
CCCC1=Nc2cc(C(=O)NCCCN3CCN(C)CC3)ccc2Sc2ccccc21	0	?	nt	nt	nt	nt
SMILES	HCMV inh	HCV inh	LASV entry inh	Vaccinia Venus	MARV entry inh	VACV mCherry inh
COc1cc(/C=N/NC(=O)Cc2ccc(Br)cc2)cc(OC)c1O	-18	?	nt	3%	-10%[46.1 µM]	-11%
N#Cc1ccc(C(=O)Nc2nc3ccccc3[nH]2)cc1	90	-2%	?	-1%	10µM*	-18%
C=C(C)CSc1nc2sc3c(c2c(=O)n1Cc1ccccc1)CC(C)(CC)OC3 (stereo not drawn)	-1	nt	-18%[46.1 µM]	-5%	nt	-9%
CC(=O)c1cnc2cc(C)nn2c1C	51	1%	0%	-14%	-11%	nt
Cc1ccc(N2C(=O)c3n[nH]c(C)c3C2c2ccc(Cl)cc2)cc1 (stereo not drawn)	29	nt	-13%[46.1 µM]	-16%	?	-19%
O=C(C1=C(O)C(=O)N(c2ncccn2)[C@@H]1c1cccc(Cl)c1)c1ccco1	nt	nt	nt	nt	-1%	nt
O=C(Nc1ccc(CN2CCOCC2)cc1)c1cc2ccccc2oc1=O	nt	nt	nt	nt	-3%	nt
COc1ccc(Cl)cc1NC(=O)CN1c2ccccc2CC1C (stereo not drawn)	?	8.9µM*	-17%	-6%	?	-14%
Cc1ccc(C2CC(=O)n3nc(-c4ccc(F)cc4)nc3S2)cc1 (stereo not drawn)	9	nt	2%[46.1 µM]	-15%	-4%[46.1 µM]	i
O=C(Nc1ccc2nc3ccccc3nc2c1)c1ccccc1	91	?	11µM*	?	?	10µM*
COc1ccc(CN2C(=O)C(n3cccc3)c3cc(F)ccc32)cc1 (stereo not drawn)	-18	nt	nt	nt	nt	nt
CNC(=O)COc1ccc(Nc2nnc(-c3ccc(C)c(S(=O)(=O)NC(C)(C)C)c3)c3ccccc23)cc1	?	nt	?	-26%	nt	-29%
Nc1nc2c(nc(N3CCOCC3)n2COCCO)c(=O)[nH]1	nt	nt	nt	-16%	nt	37%
CCOc1ccc(C(=O)NC(=S)Nc2ncccc2C)cc1[N+](=O)[O-]	45	?	10%	-11%	23%	-11%
Cc1ccc(-n2nc(CO)c(C(=O)NCCCc3ccccc3)n2)cc1C	86	nt	14%[46.1 µM]	-3%	-13%[46.1 µM]	-4%
Cc1ccc(F)cc1C(=O)Nc1ccn2ccnc2n1	2	nt	nt	nt	nt	nt
COc1ccc(OC)c(N2Cc3cc(C)c(C)cc3C2)c1	7	22µM*	-22%	-5%	?	-14%
CC(C)(C)c1ccc(C(=O)O/N=C(\N)c2ccccc2)cc1	-94*	?	nt	-6%	nt	5%
COc1cccc(CNC(=O)c2c(OC)cc(=O)n3c2CCN(C(=O)C2=C(C)OCCO2)CC3)c1	nt	nt	nt	-8%	nt	-12%
CCOc1cc(CNCc2ccc(C(=O)O)cc2)ccc1OC	-27	13%	0%	-10%	?	-19%
Cc1ccc(N2C(=O)c3cccc4c(N)ccc(c34)C2=O)c2cccnc12	+	14%	nt	nt	nt	nt
C/C(=N\NC(=O)COc1ccc(C(C)(C)C)cc1)c1cc2ccccc2o1	-38	10%	3.2µM*	-10%	10µM*	i
Cc1nc(COc2ccc(C(=O)Nc3ccccc3N3CCOCC3)cc2)cs1	6	11µM*	10%[46.1 µM]	-13%	-13%[46.1 µM]	-9%
O=C(NCc1cccnc1)Nc1cccc(C(F)(F)F)c1	-70*	-7%	20%[46.1 µM]	-10%	-3%[46.1 µM]	-14%
NC(=O)Cn1cc(C(=O)COc2ccccc2)c2ccccc21	-11	nt	nt	nt	nt	nt
